# Tau fluor counter: counter-screen for tau fibril formation inhibitors. tau K18 P301L Alexa594 fluorescence, heparin fibrillization. Potency, µM (highest dose often 57.7 µM), inactives show top-dose activity change, negative = decrease. 0.93% of 280,000 active. AID 1463; note: potency is the fitted concentration of half-maximal effect; % is set by controls: 0 for no effect and ±100 for the full control effect; nearly all actives have a fitted effect of over 55% in size
#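 Human tau K18 P301L (15 uM unlabeled, 0.24 uM Alexa 594-labeled) in 100 mM sodium acetate pH 7 with 20 uM heparin, 6 hr at 37 C. ThT 30 uM added, 1 hr ambient; Alexa 594 FP and total fluorescence read at 555/632 nm.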
# Tau fibril ThT: inhibitors of human tau fibril formation, thioflavin T binding. recombinant tau K18 P301L (four-repeat tau fragment), heparin-induced fibrillization, ThT fluorescence. Potency, µM (highest dose often 57.4 µM), for the others: top-dose activity, negative = inhibition, most hits filed as inhibitors. 2.1% of 270,000 active; note: potency is the fitted concentration of half-maximal effect; % is set by controls: 0 for no effect and ±100 for the full control effect; nearly all actives have a fitted effect of over 55% in size
# Target sequence (P10636 561-689 P618L limits assumed): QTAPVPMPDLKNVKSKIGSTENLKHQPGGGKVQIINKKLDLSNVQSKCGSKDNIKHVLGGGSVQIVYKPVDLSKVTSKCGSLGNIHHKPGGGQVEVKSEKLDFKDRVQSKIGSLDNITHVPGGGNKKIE
#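 K18 P301L tau (15 uM + 0.24 uM Alexa 594-tagged), heparin 20 uM, NaOAc pH 7, 6 h 37 C; ThT 30 uM, 1 h RT, ex 450/em 510 nm.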
# Tau fibril FP: tau fibrillization inhibition (FP) | K18 P301L tau heparin fibrillization, Alexa594 FP, 6 h | AID 1468 | Potency, µM (series often up to 57.7 µM), inactives show at the top dose activity, negative = inhibition, usual class: inhibitors | P10636 | 0.39% of 280,000 active; note: potency is the fitted concentration of half-maximal effect; % is set by controls: 0 for no effect and ±100 for the full control effect; nearly all actives have a fitted effect of over 55% in size
#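 Compound effects on tau fibrillization are measured by Alexa 594 fluorescence polarization (ex 555, em 632 nm). K18 P301L tau is used at 15 uM with 0.24 uM labeled tracer, and 20 uM heparin induces aggregation over 6 hr at 37 C.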
# CBFb RUNX1 block: inhibitors of human CBF-beta and RUNX1 interaction. AlphaScreen CBFb-His/RUNX1-biotin binding, biochemical. Potency, µM (doses to about 59.8 µM), without a hit: at the highest dose activity, negative = inhibition, hits mostly inhibitors. 230,000 tested, under 10 active; note: % of control where 0% means no effect
# Target sequence (Q01196 whole entry, looked up): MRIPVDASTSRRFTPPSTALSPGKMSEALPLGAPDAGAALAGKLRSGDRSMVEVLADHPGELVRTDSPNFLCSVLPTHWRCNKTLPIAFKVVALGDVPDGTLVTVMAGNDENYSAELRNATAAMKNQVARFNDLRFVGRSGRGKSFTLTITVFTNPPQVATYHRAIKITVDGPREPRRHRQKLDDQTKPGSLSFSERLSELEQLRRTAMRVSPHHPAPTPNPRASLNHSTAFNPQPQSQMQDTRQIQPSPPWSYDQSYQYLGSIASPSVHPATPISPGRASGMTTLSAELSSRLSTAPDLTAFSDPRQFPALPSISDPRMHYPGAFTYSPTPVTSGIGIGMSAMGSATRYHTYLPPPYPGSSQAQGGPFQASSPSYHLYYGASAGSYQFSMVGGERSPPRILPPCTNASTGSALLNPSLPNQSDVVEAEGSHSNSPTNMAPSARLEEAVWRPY
# Target sequence (Q13951 whole entry, looked up): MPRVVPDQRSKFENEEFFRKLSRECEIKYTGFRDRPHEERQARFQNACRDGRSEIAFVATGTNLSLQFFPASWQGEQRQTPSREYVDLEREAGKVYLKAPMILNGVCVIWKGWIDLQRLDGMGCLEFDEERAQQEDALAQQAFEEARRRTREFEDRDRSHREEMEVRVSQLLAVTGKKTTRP
#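 Read-out: AlphaScreen. Format: His-CBF-beta with biotinylated RUNX1 (30 nM each) preincubated 20 min, compound 15 min, Ni-chelate plus streptavidin beads 90 min; room temperature throughout.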
# Lamin A splicing: changes lamin A minigene splicing in HeLa cells. HeLa LMNA splicing GFP/RFP minigene ratio, 48 h. Potency, µM (top dose mostly 46.1 µM), inactives show top-dose ratio change, negative = inhibition, most hits filed as inhibitors. 0.01% of 200,000 active; active = well fitted inhibition curve with a large enough effect in the signal ratio, with a control signal flat, not every such curve was filed as active; inconclusive = small, poorly fitted or top-dose-only effect, or effect the other way, or a change in a side signal; the % refers to the signal ratio; note: potency is the fitted concentration of half-maximal effect; % is set by controls: 0 for no effect and ±100 for the full control effect
#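 S3 HeLa stable clones carrying a lamin A-EGFP splicing minigene plus DsRed2 were seeded at 600 cells/well in Opti-MEM with 2% FBS, pin-dosed and incubated 48 h at 37°C. Acumen cytometry (488 nm) gave the GFP/RFP total-intensity ratio.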
# JMJD2E inh: blocks human JMJD2E demethylase activity | B2RXH2 | JMJD2E catalytic domain, FDH-coupled NADH fluorescence (FDH is formaldehyde dehydrogenase) | Potency, µM (titrated, usually from 57.1 µM), inactives show at the top dose activity change, negative = inhibition, hits mostly inhibitors | 1.6% of 230,000 active; active = well fitted inhibition curve with a large enough effect, not every such curve was filed as active; inconclusive = small, poorly fitted or top-dose-only effect, or another doubt; inactive = no such curve, though single readings can be large or run the other way;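 note: potency is the fitted concentration of half-maximal effect; 0% = wells with enzyme and -100% = buffer wells without enzyme; nearly all actives have a fitted effect of over 50% in size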
# * = called active by the depositor; ? = inconclusive; · = not tested or not shown; [ ] = another dose, or the depositor's remark. Only some compounds are listed: those with a hit (about 3.2% of all), similar ones and a draw of the others. Unless noted, calls come from the whole dose curve; as a rule, active = well fitted curve in the direction sought with a large enough effect; inconclusive = small, poorly fitted or top-dose-only effect, or another doubt; inactive = no such curve, though single readings can be large; an effect the other way counts as inactive or inconclusive.
SMILES,Tau fluor counter,Tau fibril ThT,Tau fibril FP,CBFb RUNX1 block,Lamin A splicing,JMJD2E inh
CCOC(=O)c1c(C)[nH]c(C)c1S(=O)(=O)NCC(=O)Nc1ccc(C)c(N(C)C)c1,-11.9%,-4.0%,6.5%,·,·,·
O=C(O)c1ccccc1N/N=C/C1=C(N2CCOCC2)C(=C\c2ccccc2)/CC1,?,10µM*,-8.3%,?,·,?
Cc1cc(C(=O)Nc2ccc(N3CCCC3)c(Cl)c2)ccc1[N+](=O)[O-],?,5.01µM*,5.5%,?,-22.1%,0.3%
COc1ccc(OCC(=O)Nc2nnc(S(=O)(=O)N3CCc4ccccc43)s2)cc1,-15.4%,?,-7.0%,·,28.0%[46 µM],·
O=C(NCCc1ccc(Cl)cc1)c1ccc2c(c1)N(Cc1ccccc1)C(=O)CS2,?,-3.3%,-4.8%,·,?,·
COc1ccc(/C=C/c2nc(N)nc(-c3ccccc3O)n2)cc1OC,?,?,20µM*,4.7%,?,-18.6%
N#C/C(=C\c1cc([N+](=O)[O-])c(N2CCOCC2)cc1N1CCOCC1)c1nc2ccccc2[nH]1,?,15.8µM*,2.1%,?,-17.1%,-2.9%
COc1ccccc1C(=O)NC(=S)/C=C1/N(C)c2ccccc2C1(C)C,2.1%,2.3%,3.5%,?,?,-0.1%
O=[N+]([O-])c1ccc(-c2ccc(/C=N/O)o2)cc1,-22.8%,7.08µM*,-2.2%,-12.8%,·,8.3%
O=C(CSc1nc2ccccc2[nH]1)N=Nc1c(O)[nH]c2ccccc12,?,14.1µM*,-12.7%,10.7%,?,7.5%
O=[N+]([O-])c1cc(C(F)(F)F)ccc1NCCCCNS(=O)(=O)c1ccc(Cl)cc1,?,?,7.9%,-20.7%,?,-7.7%
N#C/C(=C\c1ccc(O)c(O)c1)C(=O)NCCc1ccccc1,?,?,11.6%,?,?,14.1µM*
O=C(NC(Cc1cc(=O)[nH]c2ccccc12)C(=O)O)c1ccc(Cl)cc1 (stereo unspecified),-11.0%,-0.7%,-2.5%,-4.0%,16.8%,-18.4%
O=C(N/N=C/c1ccc([N+](=O)[O-])o1)c1ccncc1,0.6%,?,-1.8%,16.7%,·,-7.1%
CCOC(=O)c1c(C)[nH]c(C2=NNC(=Nc3ccccc3OC)SC2)c1C,?,7.94µM*,-9.5%,?,?,-6.3%
CCOC(=O)C1=C(C)N=c2s/c(=C\c3ccc(OC(C)=O)c(OCC)c3)c(=O)n2C1/C=C/c1ccccc1 (stereo unspecified),-16.9%,?,0.0%,2.7%,24.3%,-3.6%
O=C(Cc1cnn(-c2ccccc2)c1)c1ccc(O)c(O)c1O,?,14.1µM*,?,-20.4%,?,12.6µM*
COCCNC(=O)C1(C(F)(F)F)C/C(=C\Cc2ccccc2)CCCO1 (stereo unspecified),·,·,·,-5.8%,·,·
COc1ccc2nc(N3CCCCC3)c(/C=C3\SC(=S)NC3=O)cc2c1,?,14.1µM*,-2.6%,-3.3%,·,1.4%
O=c1[nH][nH]cc1C=Nc1ccccc1O,0.1%,-11.8%,3.1%,-17.6%,?,25.1µM*
CCOc1cc(C2Nc3cccc4cccc(c34)N2)ccc1O,5.01µM*[quencher],6.31µM*,?,-7.6%,18.3%,3.2%
CCOc1ccc(C2=Cc3cc(OC)c(OC)cc3C(=C(Cl)Cl)O2)cc1,?,17.8µM*,?,-6.5%,?,7.8%
CCCCc1nc2c(c3c1C[C@H](C)OC3)CN(C(=O)C1CC1)CC2,0.3%[11.6 µM],7.1%[11.5 µM],6.2%[11.6 µM],-5.2%[13.1 µM],-13.9%[9.22 µM],14.8%[11.4 µM]
CCCN1C(=O)S/C(=C/c2ccc(N3CCOCC3)o2)C1=O,?,?,?,4.9%,·,8.91µM*
CCCC(=O)NC(c1ccco1)c1cc([N+](=O)[O-])c2cccnc2c1O (stereo unspecified),-10.4%,?,-17.4%,?,·,28.2µM*
SMILES,Tau fluor counter,Tau fibril ThT,Tau fibril FP,CBFb RUNX1 block,Lamin A splicing,JMJD2E inh
CCC(C)N1C(=O)/C(=C/c2c(NCCCOC(C)C)nc3c(C)cccn3c2=O)SC1=S (stereo unspecified),0.8%,?,25.1µM*,-2.7%,?,?
CC(C)=CCCC1(C)C=Cc2c(c(C)cc3c2[nH]c2ccccc23)O1 (stereo unspecified),8.91µM*[quencher],?,-9.6%,10.1%,·,3.9%
CC1CCCN(C2=C(Cl)C(=O)N(c3cccc(Cl)c3)C2=O)C1 (stereo unspecified),?,14.1µM*,17.8µM*,?,-4.4%,-16.6%
O=C1C(=Cc2cccs2)C(=O)c2ccccc21,4.0%,3.9%,-2.5%,0.7%,0.8%,2.4%
CCOC(=O)c1cc(OC(=O)c2cccc(Cl)c2)n(-c2ccccc2)n1,2.9%,-0.8%,3.6%,·,?,·
O=[N+]([O-])c1cc(/C=N/Nc2nc(N3CCCCC3)nc(N3CCCCC3)n2)ccc1O,-5.6%,2.8%,5.8%,0.5%,-12.9%,4.6%
O=C(NCCc1c[nH]c2ccccc12)OCCSS(=O)(=O)O,-14.9%,14.1µM*,?,-7.9%,0.5%[46 µM],?
CC(C)c1ccc(CNc2ccc(N3CCOCC3)cc2)cc1,?,?,1.1%,?,6.2%,?
CS(=O)(=O)Nc1ccc([N+](=O)[O-])cc1OC1CCCCC1,-18.9%,?,-2.1%,10.3%,·,-16.1%
CC(C)c1ccc(NS(=O)(=O)c2ccc3[nH]cc(C(=O)NCC4CCCO4)c(=O)c3c2)cc1 (stereo unspecified),?,-8.0%,15.8µM*,·,·,·
Cc1cc(C(=O)NNC(=S)Nc2ccccc2)nn1C,-5.7%,-13.5%,-1.6%,?,·,8.91µM*
CC[C@H](C)[C@H](NC(=O)[C@H](Cc1ccccc1)NC(=O)[C@H](CCC(=O)O)NC(=O)[C@H](CCCCN)NC(=O)[C@H](C)NC(=O)[C@H](C)NC(=O)[C@H](CCC(N)=O)NC(=O)CNC(=O)[C@H](CCC(=O)O)NC(=O)[C@H](CC(C)C)NC(=O)[C@H](Cc1ccc(O)cc1)NC(=O)[C@H](CO)NC(=O)[C@H](CO)NC(=O)[C@@H](NC(=O)[C@H](CC(=O)O)NC(=O)[C@H](CO)NC(=O)[C@@H](NC(=O)[C@H](Cc1ccccc1)NC(=O)[C@@H](NC(=O)CNC(=O)[C@H](CCC(=O)O)NC(=O)[C@H](C)NC(=O)[C@@H](N)Cc1cnc[nH]1)[C@@H](C)O)[C@@H](C)O)C(C)C)C(=O)N[C@@H](C)C(=O)N[C@@H](Cc1c[nH]c2ccccc12)C(=O)N[C@@H](CC(C)C)C(=O)N[C@H](C(=O)N[C@@H](CCCCN)C(N)=O)C(C)C,·,·,·,-9.8%,·,·
CC/C(C)=N\Nc1nc(-c2cc3cc(OC)ccc3oc2=O)cs1,17.8µM*[quencher],22.4µM*,?,11.6%,·,?
O=C(O)Cc1c(Cl)ccc(Cl)c1Cl,·,·,·,20.5%,·,·
Fc1ccc(NC(=S)Nc2cccc3cnccc23)cc1,?,7.94µM*,?,-9.7%,-17.5%[46 µM],-14.1%
COc1cccc(CNc2ccc(N3CCCCC3)cc2)c1OC,?,14.1µM*,?,?,7.4%,11.2µM*
Cc1cccc(N2CCN(C(=O)c3cnn(-c4cccc(Cl)c4C)c3C3CCNCC3)CC2)c1C,1.1%,-17.2%,2.6%,·,-16.4%[46 µM],·
Cc1ccccc1NC(=O)Nc1ccc2nc(N3CCN(C)CC3)cc(C)c2c1,14.1µM*[quencher],?,?,·,?,·
C=C[C@]1(C)Cc2occ(C)c2C[C@H]1C(=C)C(=O)O,-1.0%,-3.1%,-5.1%,-3.1%,·,-3.4%
CC(C)OC(=O)c1c2c(n3ccccc13)C(=O)c1ccccc1C2=O,?,11.2µM*,-1.0%,-11.4%,-14.6%,-15.7%
CCOC(=O)C1=C(O)/C(=C/c2ccc(-c3ccccc3C(=O)O)o2)SC1=Nc1ccc(OC)cc1,-6.7%,15.8µM*,5.2%,-7.3%,0.4%,-14.5%
Cc1ccc(C=C2C(=O)c3ccccc3C2=O)s1,1.5%,14.1µM*,11.9%,?,6.7%,-6.7%

# Screens: PubChem BioAssay, National Center for Advancing Translational Sciences (NCATS)
